TbREL1 inh – TbREL1 inhibition, primary screen; P86926; TbREL1 RNA ligation, FRET fluorescence; inhibition, % at 9.66 µM; 89,000 tested, 0.49% active;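 active means inhibition above the mean inhibition across all screened compounds plus 3 SD, cut at about 11% in these data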;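 further: 0% = plate median of test wells and 100% = NSC42067 control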
Target sequence (P86926 whole entry, looked up): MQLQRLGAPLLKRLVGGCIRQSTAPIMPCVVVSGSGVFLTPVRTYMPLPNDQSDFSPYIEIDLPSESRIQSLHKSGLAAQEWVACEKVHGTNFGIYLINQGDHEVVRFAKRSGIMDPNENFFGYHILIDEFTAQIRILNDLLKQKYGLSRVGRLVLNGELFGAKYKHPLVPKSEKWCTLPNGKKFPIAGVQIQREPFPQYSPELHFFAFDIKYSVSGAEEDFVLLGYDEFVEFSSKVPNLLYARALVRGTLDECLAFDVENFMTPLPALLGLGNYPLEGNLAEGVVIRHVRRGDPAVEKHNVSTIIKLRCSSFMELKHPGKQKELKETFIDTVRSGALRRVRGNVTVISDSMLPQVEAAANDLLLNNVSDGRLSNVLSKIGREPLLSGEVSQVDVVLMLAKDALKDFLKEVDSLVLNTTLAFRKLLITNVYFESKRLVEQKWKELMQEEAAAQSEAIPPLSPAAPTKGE
TbREL1 confirm – TbREL1 inhibition, confirmation; 390 tested, 37% active; TbREL1 RNA ligation, FRET fluorescence; AID 1117282; inhibition, % at 9.66 µM; shares compounds with TbREL1 inh;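 active means mean inhibition across replicates above a set limit taken from the earlier primary screen, cut at about 11% in these data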;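 further: 0% = REL1 with substrate and DMSO and 100% = REL1 plus control inhibitor NSC42067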
* = called active by the depositor. The full list was thinned out, with hits kept by preference.

SMILES	TbREL1 inh	others
CN1CCN(c2ccc(NC(=O)c3cccs3)cc2)CC1	5.2
CC(COc1ccc(C#N)cc1)CN1CCC(C(O)(c2ccccc2)c2ccccc2)CC1 (configuration not stated)	6.1
O=S(=O)(c1ccc(F)cc1)N1CCC(c2nc3ccccc3o2)CC1	0.0
CC1(C)CC(NC(=O)c2ccc(-c3ccc([N+](=O)[O-])cc3)o2)CC(C)(C)N1	11.8*	TbREL1 confirm=4.1
COCCN(C(=O)/C=C/c1ccccc1)c1c(N)n(Cc2ccccc2)c(=O)[nH]c1=O	1.9
COC(=O)C1CCCN(C(=O)C2CCN(S(=O)(=O)c3cccc4cccnc34)CC2)C1 (configuration not stated)	-2.2
CCCCCCSc1cc(-c2nc3ccc(Cl)cn3c2NC2CCCCC2)ccc1OC	-1.7
CC(=O)NC(c1cccs1)c1cc(F)c2cccnc2c1O (configuration not stated)	-0.1
CSc1nnc(SCC(=O)N(C)c2c(N)n(Cc3ccccc3)c(=O)[nH]c2=O)s1	6.5
O=C1CC(=O)N(Cc2ccco2)C(=O)N1	69.5*
CC(=O)N1c2cc(S(=O)(=O)Nc3c(C)n(C)n(-c4ccccc4)c3=O)c(Br)cc2CC1C (configuration not stated)	-1.8
COc1ccc(-c2oc3ncnc(N)c3c2-c2ccccc2)cc1	3.8
COc1ccc(Cl)cc1NC(=S)N1CCN(c2ncccn2)CC1	-0.7
CN(C)CCN(C(=O)c1ccc2c(c1)CCCC2)c1nc2c(F)cccc2s1	1.8
O=C(Nc1ccc(F)c(Cl)c1)c1ccccc1	0.1
COC(=O)c1cc(S(=O)(=O)N2CCN(c3cccc(C(F)(F)F)c3)CC2)cn1C	5.6
Cc1cc(C)c(OCCCNCc2ccccc2)c(Br)c1	15.0*	TbREL1 confirm=15.0*
COc1ccc(-n2c(-c3ccccc3)nnc2-c2ccc(Cl)cc2)cc1	-3.5
Cc1ccccc1N=Nc1c(N)[nH]n(-c2ccccc2)c1=O	-1.8
COC(=O)C1=C(C)N(Cc2ccccc2C(F)(F)F)C(=NCc2ccc(C(F)(F)F)cc2)NC1c1ccccc1 (configuration not stated)	15.9*	TbREL1 confirm=18.3*
COc1cccc(/C=C/C(=O)OCC(=O)c2ccc3c(c2)NC(=O)CO3)c1OC	-0.4
C#CCOCCOCCOCCNc1nc(N2CCOCC2)nc(N2CCN(C(=O)[C@H](CCCCN)n3cc(CCC(=O)O)nn3)CC2)n1	0.9
CCCCC(=O)N[C@H]1CC[C@@]23CCCN2C(=O)CCC[C@H]3[C@H]1C	-2.1
O=C(Nc1ccccc1)N1CCN(c2ccc(F)cc2)CC1	1.6
CCN1C(=NCCOC)N[C@@H](c2cccc(C(F)(F)F)c2)C(C(=O)OC)=C1C	6.0
SMILES	TbREL1 inh	others
COc1ccc2[nH]c3c(c2c1)CCN[C@]31C(=O)Nc2ccccc21	6.0
O=C(O)CCCc1nc2ccccc2s1	0.4
O=C1CCc2cc(S(=O)(=O)N3CCN(c4ccccc4Cl)CC3)ccc2N1	0.6
NC(=O)c1ccc(NC(=O)COc2ccc(-n3cnnn3)cc2)cc1	1.1
C#CCOCCOCCOCCNc1nc(N2CCOCC2)nc(N2CCN(C(=O)CCCCCCCCCCNC(=O)[C@H](CO)n3cc(CCCSC)nn3)CC2)n1	-3.3
CCCCCCCN1C(Nc2ccccc2)=NC[C@@H]1CC(C)C	11.9*	TbREL1 confirm=20.0*
C=C(C)CSc1nnc(-c2cc(-c3ccc(OC)cc3)n[nH]2)n1N	-0.2
O=c1cc(N2CCN(c3cccc(Cl)c3Cl)CC2)[nH]c(=O)n1C1CCCCC1	-2.3
c1ccc(CCNCCCOc2cccc3ccccc23)cc1	12.3*	TbREL1 confirm=9.6
CCN(Cc1ccccc1)S(=O)(=O)c1ccc(C(=O)N(CCCN(C)C)c2nc3c(F)cccc3s2)cc1	28.3*	TbREL1 confirm=8.3
COc1cc(NC(=O)C2CCCN(S(=O)(=O)c3ccc(C)c(C)c3)C2)cc(OC)c1 (configuration not stated)	-0.6
O=C(NCCNC(=O)c1ccccn1)c1ccc(Cl)cc1	2.9
O=C(CN1CCN(c2ccc(O)cc2)CC1)Nc1ccc2c(c1)OCCO2	-2.3
COc1ccc(N2CCN(CCCNC(=O)COc3ccc(F)cc3)CC2)cc1	-6.3
O=C(CSc1nc2ccccc2nc1N1CCOCC1)N1CCN(c2cccc(C(F)(F)F)c2)CC1	-0.7
CC(=O)Nc1ccc(/C=N\NC(=O)c2cccc(S(=O)(=O)N(C)C)c2)cc1	4.9
NC(=O)[C@H]1CC2(CC(c3cccc(NC(=O)[C@H]4CCC(=O)N4)c3)=NO2)CN1C(=O)c1ccccc1 (some centres not stated)	20.1*	TbREL1 confirm=25.7*
Cc1ccc(NC(=O)N2CCC(N(C)CCC(C)C)CC2)cc1F	0.4
CC(c1ccccc1)N1CC[C@H]2C=CC[C@@H](C(=O)Nc3cccc(Cl)c3)[C@H]2C1=O (some centres not stated)	2.4
O=C(O)c1ccnc(C(=O)O)c1	12.6*	TbREL1 confirm=15.6*
O=C(Nc1cccs1)OC1CC2CC1[C@H]1CCCCN1C2 (some centres not stated)	0.7
O=c1cc(N2CCN(c3cccc(C(F)(F)F)c3)CC2)[nH]c(=O)n1-c1ccccc1	-3.5
COc1ccc(C(=O)Nc2cc(Cl)c(Br)cc2C(=O)O)cc1	-1.4
Cc1cccc(N2CCN(C(=O)c3cc(S(=O)(=O)N(C)C)ccc3Cl)CC2)c1C	-2.5
O=C(CSc1nc2ccccc2n1Cc1ccccc1Cl)N/N=C\c1cccc(Oc2ccccc2)c1	0.8
SMILES	TbREL1 inh	others
CCOC(=O)Cn1c2ccc(C)cc2c2nc(C)sc21	55.0*	TbREL1 confirm=4.8
COC(=O)[C@]12C[C@H](CC(=O)NCC34CC5CC(CC(C5)C3)C4)C(=O)N(Cc3cccc4ccccc34)C1=C[C@H](COCc1ccccc1)O[C@@H]2C	2.1
CC(O)c1nc2ccccc2n1C/C=C/c1ccccc1 (configuration not stated)	0.9
Cn1c(N)c(C(=O)CSc2nnc(C3CC3)n2Cc2ccccc2)c(=O)[nH]c1=O	-2.8
COC(=O)c1cccc(-c2ccc(/C=N/N3C(=O)C4C5C=CC(C6CC56)C4C3=O)o2)c1 (configuration not stated)	-2.1
CCC[C@H]1[C@@H](OC(=O)NCc2ccco2)CC[C@@]23CCCN2C(=O)CCC[C@@H]13	-3.1
CSc1ccccc1NC(=O)CN(C)CC(=O)Nc1c(F)cccc1F	16.1*	TbREL1 confirm=9.1
CCN(CC)C(=O)Cn1c2ccccc2c2nc3n(c(=O)c21)CCS3	-3.0
COc1ccc(NC(=S)N(CCCN2CCCC2)Cc2cccs2)cc1	-3.1
Cc1cc(Cl)c(OCCCNCc2ccccc2)c(Br)c1	11.8*	TbREL1 confirm=11.4*
COc1cc2c(cc1NC(=O)CSc1nnc(-c3cccc(Cl)c3)n1Cc1ccco1)oc1ccccc12	8.3
COc1cc2c(cc1NC(=O)CSc1nnc(-c3cccnc3)n1-c1ccc(Br)cc1)oc1ccccc12	11.5*	TbREL1 confirm=5.6
O=C(NC1CCc2ccccc21)c1cc(-c2ccc(Cl)cc2)nc2ccccc12 (configuration not stated)	-0.8
CCCC1CCC2(CCCN2CCOC(=S)Nc2ccccc2OC)CC1 (configuration not stated)	0.8
O=C(Nc1ccccc1)N1CCCN(c2ccc(C(F)(F)F)cc2[N+](=O)[O-])CC1	0.2
COc1ccc(C=NNC(=O)Cc2cc(=O)[nH][nH]2)c(OC)c1	-4.5
O=S(=O)(c1ccc(F)cc1)N1CCC(N2CCCCCC2)CC1	1.1
O=C(CCNc1ccc(Cl)cc1)c1cccs1	-3.5
COc1cc([N+](=O)[O-])cc2cc(C(=O)N3CCN=C3c3ccccc3)c(=O)oc12	11.4*	TbREL1 confirm=2.5
Cc1nc(N)nc(N)c1/C=C/C(C)(C)c1ccc(Cl)cc1	14.8*	TbREL1 confirm=7.5
CCN=C1NC(c2ccc(F)cc2)C(C(=O)OC)=C(C)N1Cc1ccc(C(F)(F)F)cc1 (configuration not stated)	4.2
